PKM2 inhibitor: blocks activity of human pyruvate kinase M2; purified PKM2, ATP generation, Kinase-Glo luminescence; Potency, µM (titrated, usually from 57.5 µM), actives largely listed as inhibitors; AID 1634; P14618; hit rate 0.058% among 260,000; active means well fitted inhibition curve with a large enough effect; further: nearly all actives have a fitted effect of over 60% in size
Target sequence (P14618 whole entry, looked up): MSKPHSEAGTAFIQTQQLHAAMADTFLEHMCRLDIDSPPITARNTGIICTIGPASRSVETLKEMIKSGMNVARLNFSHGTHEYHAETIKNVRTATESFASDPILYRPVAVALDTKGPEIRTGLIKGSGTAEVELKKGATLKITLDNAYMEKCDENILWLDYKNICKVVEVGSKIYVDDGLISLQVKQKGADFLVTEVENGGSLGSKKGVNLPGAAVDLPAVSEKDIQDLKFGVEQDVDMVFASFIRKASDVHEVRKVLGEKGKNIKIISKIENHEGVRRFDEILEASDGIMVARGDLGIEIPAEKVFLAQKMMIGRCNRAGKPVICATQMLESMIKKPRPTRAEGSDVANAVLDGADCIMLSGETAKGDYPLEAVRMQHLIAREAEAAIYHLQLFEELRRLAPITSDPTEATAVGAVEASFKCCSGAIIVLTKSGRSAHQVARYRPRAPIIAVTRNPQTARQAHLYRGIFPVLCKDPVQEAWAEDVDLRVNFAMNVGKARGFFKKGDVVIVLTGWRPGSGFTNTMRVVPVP
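Coupled luciferase luminescence (Kinase-Glo) detects ATP generated from 0.1 mM ADP and 0.5 mM PEP in imidazole buffer pH 7.2 with KCl, MgCl2; 1 h at room temperature. Enzyme at intermediate activity; normalized to uninhibited and no-enzyme controls.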
Numbers stand for hits; 0 = inactive. Shown is part of a subset that was picked to be rich in hits.

SMILES	PKM2 inhibitor
Cc1ccc(CNC(=O)[C@H]2C[C@@H]2[C@H](NP(=O)(c2ccccc2)c2ccccc2)c2ccccc2)o1	0
CC(C)c1ccc2oc3nc(N)c(C(=O)O)cc3c(=O)c2c1	14µM
O=C(NCc1nc(-c2ccc(C(F)(F)F)cc2)no1)Nc1ccc(OC(F)(F)F)cc1	0
COCCCn1c(SCC(=O)Nc2ccc(NC(=O)c3ccco3)c(OC)c2)nc2ccccc2c1=O	0
O=C(O)c1cc(NC(=O)c2cccc(C(=O)Nc3cc(C(=O)O)cc(C(=O)O)c3)c2)cc(C(=O)O)c1	12.6µM
O=C(CN(CCc1ccccc1)S(=O)(=O)c1ccc(Br)cc1)N/N=C/c1ccccc1C(=O)O	0
C=C1C(=O)C=C2CN(C(=O)c3ccccc3)[C@@](Cc3ccc(OC)cc3)(C(=O)OC)[C@@H]12	0
COc1ccc(CCNC(=S)N2CCN(S(=O)(=O)c3ccccc3F)CC2)cc1	0
Cn1c(=O)n(C)c2cc(NS(=O)(=O)c3cccs3)ccc21	0
Cc1c(F)cccc1NS(=O)(=O)c1ccc(OCCNS(C)(=O)=O)cc1	0
COc1ccc(C(=O)O/N=C(\N)Cc2ccc(Cl)cc2)cc1OC	0
CN(C)c1nc(N)nc(CSc2nnnn2-c2ccccc2)n1	0
O=Cc1s/c(=N\S(=O)(=O)c2ccccc2)n(CCCCl)c1Cl	0
N#Cc1nccnc1S(=O)(=O)c1cccs1	0
COc1ccc(S(=O)(=O)c2ccc(OC)cc2)cc1	0
CCOc1ccc2nc(SCC(=O)Nc3cc(C)on3)c(C)cc2c1	0
O=[N+]([O-])c1cccnc1NCc1cccs1	0
CC(=O)Oc1ccc(NC(=O)Cc2ccccc2)c(C(=O)O)c1	0
COc1cccc(NC(=O)CSc2nnc3cc(C)nc(N)n23)c1	0
COc1cccc(CNc2nc3ccccc3n2C)c1O	0
O=C(NNC(=O)c1cc2cc(Br)ccc2oc1=O)c1ccc(O)cc1O	0
CC1CCCN(CCOc2ccc3ccccc3c2Br)C1 (stereo not given)	0
CS(=O)(=O)c1ccc(NCCc2ccc(S(N)(=O)=O)cc2)c([N+](=O)[O-])c1	0
CCCNC(=O)c1cc(S(=O)(=O)N2CCCCC2)c[nH]1	0
COc1ccc(NC(=O)Nc2ccccc2C(N)=O)cc1	25µM
SMILES	PKM2 inhibitor
COc1ccc(C(=O)NNS(=O)(=O)c2ccccc2)cc1OC	0
Cc1n[nH]c(=O)nc1NCc1ccco1	0
CN(CCOC(=O)/C=C/c1ccco1)Cc1ccccc1	0
COc1ccc2nc(NC(=O)c3ccoc3C)sc2c1	15.8µM
COc1ccc2c(c1)-c1nc(NC(=O)c3cccs3)sc1CC2	0
NC(=O)CC(NC(=O)Cc1cccc2ccccc12)c1ccc(N2CCc3ccccc3C2)c([N+](=O)[O-])c1 (stereo not given)	0
Cc1ccc(CN(C)C(=O)c2ccc3c(c2)NC(=O)CS3)o1	0
Cc1ccsc1C(=O)N/N=C/c1ccc2c(c1)OCO2	13µM
CC(=O)NC1=NN(C(C)=O)C(c2ccccn2)S1 (stereo not given)	0
O=[N+]([O-])c1ccc(Sc2nnnn2-c2ccccc2)nc1	0
O=C(COc1ccc(S(=O)(=O)N2CCOCC2)cc1Cl)NCC1CCCO1 (stereo not given)	0
S=C(NCCc1ccccc1)Nc1cnc2ccccc2c1	0
N/C(=N\OC(=O)c1ccc(Cl)cc1Cl)c1ccccn1	14µM
CC(C)(C)NC(=O)C1CCC(CNc2c(N3CCCCC3)c(=O)c2=O)CC1 (stereo not given)	0
Cc1cc2c(NC(=O)Nc3ccc(C(C)(C)C)cc3)cccc2nn1	0
CC(=O)Nc1ccc(N(C(=O)c2ccco2)C(C(=O)NC2CCCC2)c2ccc(N3CCOCC3)cc2)cc1 (stereo not given)	0
CN(C)c1ccc(/C=N/NC(=O)c2ccnn2C)cc1	7.9µM
COc1ccc(S(=O)(=O)Nc2ccc3c(c2)n(C)c(=O)n3C)cc1	0
C[C@H](NC(N)=O)C(=O)N1CCN(S(=O)(=O)c2ccc3ccccc3c2)CC1	0
CS(=O)(=O)c1ccc(C(=O)NCCN2C(=O)S/C(=C\c3cccnc3)C2=O)cc1[N+](=O)[O-]	0
O=C1C=CC(=O)N1c1ccc(Sc2ccc([N+](=O)[O-])cc2)cc1	0
COc1ccc2nc(NC(=O)CCNC(=O)c3ccccc3Cl)sc2c1	0
O=C(COC(=O)c1cccs1)c1ccc2c(c1)OCCO2	28.2µM
O=C(CCSc1ccc(Br)cc1)Nc1cccnc1	0
O=C(Nc1ccccc1)c1cc2ccccc2o1	11µM
SMILES	PKM2 inhibitor
Cc1cc(C)cc(NC(=O)Nc2ccc(N3CCCCC3)cc2)c1	0
Cc1cc2c(cc1S(=O)(=O)Nc1cccc(F)c1)n(C)c(=O)c(=O)n2C	0
O=C(Nc1ccc(-c2ccc3nncn3n2)cc1)c1ccc(Br)o1	0
CS(=O)(=O)N(CC(=O)N/N=C/c1cc2c(cc1Br)OCO2)c1ccccc1Br	0
CC1(C)CC2(CC(c3ccccc3F)c3ccc(O)c(O)c3O2)NC(=S)N1 (stereo not given)	0
O=C(N/N=C/c1ccc(-c2ccc(Cl)c(C(=O)O)c2)o1)c1cc2c(ccc3ccccc32)o1	0
O=C(Nc1ccccn1)c1onc2c1CCCC2	14.1µM
Cc1ccc(C(=O)O/N=C(\N)c2ccccn2)c(Cl)c1	14µM
COc1ccc(/C(N)=N/OC(=O)c2ccco2)cc1	17.8µM
COc1ccc(S(=O)(=O)N2CCN(C(=O)c3cccs3)CC2)cc1	0
CCOC(=S)SCC(=O)Nc1ncc(C)s1	0
COc1ccccc1CNC(=O)C1=CCN(S(=O)(=O)c2ccc(C)cc2)CC1	0
O=C(NCc1ccc(Cl)cc1)N1CCN(S(=O)(=O)c2ccccc2)CC1	0
Cc1cc(C)nc(NC(=O)CSc2nn(-c3ccccc3)c(=S)s2)n1	0
Cc1cc(NC(=O)c2ccco2)ccc1NC(=O)c1ccco1	14.1µM
CCOC(=O)c1c(C)sc2c1N(C(C)=O)c1cc(Cl)ccc1S2	0
COc1ccc(NC(=O)c2cc([N+](=O)[O-])ccc2O)cc1	15.8µM
CCCCNS(=O)(=O)c1ccc2nc(SCC(=O)c3ccc(C#N)cc3)[nH]c2c1	0
COc1ccc2nc3c(cc2c1)Cc1ccccc1-3	14µM
Cc1cccc(NS(=O)(=O)c2cc3c(cc2C)n(C)c(=O)c(=O)n3C)c1	0
CCCN(C(=O)c1cc2c(s1)CCC2)c1c(N)n(Cc2ccccc2)c(=O)[nH]c1=O	0
CCS(=O)(=O)N1CCN(S(=O)(=O)c2ccc3c(c2)OCCO3)CC1	0
O=C(O)CSc1cc(C(=O)c2ccccc2O)cn2c(=O)c3c4c(sc3nc12)CCCC4	0
O=S(=O)(c1cccc2nsnc12)N1CCc2ccccc21	0
CC(=O)N1N=C(c2ccc(C)cc2)CC1c1ccc2c(c1)OCO2 (stereo not given)	0
SMILES	PKM2 inhibitor
Cc1cc2ncc(S(=O)(=O)c3ccccc3)c(N)n2n1	0
CC(=O)N1CCN(c2ccc(NC(=O)c3cccc(C)c3)cc2)CC1	0
CS(=O)(=O)Nc1ccc(C(=O)NCc2ccc3c(c2)OCO3)cc1	0
COc1cc([N+](=O)[O-])ccc1NC(=O)CSc1nncn1-c1cccnc1	0
COc1cccc2nc3cc(C)c(C)cc3nc12	14.1µM
CC(=O)C1=C(c2cccc([N+](=O)[O-])c2)N(C(C)=O)n2c(C)nnc2S1	0
O=C1NC(=S)S/C1=C1\Sc2ccccc2N1CCCS(=O)(=O)O	11µM
O=C(CSc1n[nH]c(=O)n1C1CC1)NCc1ccccc1Cl	0
Cc1nc(NC(=O)c2ccco2)sc1C(=O)O	12.6µM
O=[N+]([O-])c1ccc(N2CCN(S(=O)(=O)c3ccccc3)CC2)cc1NCc1ccco1	0
O=C(CSc1nc2ccccc2n1Cc1ccccc1Cl)N/N=C/c1ccccc1C(=O)O	0
COc1ccc([N+](=O)[O-])cc1NC(=O)COC(=O)c1ccc(O)cc1	0
Cc1ccc(-c2nc(-c3ccccn3)no2)cc1	10µM
